KCNQ2 enhance – KCNQ2 (rat) channel potentiation. O88943. CHO-K1 KCNQ2, FluxOR thallium flux fluorescence; active compounds read high. B-score at 10 µM. actives 0.54% (n = 310,000). AID 2239;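 active = fluorescence ratio B-score at least 3 SD of library B-scores, with initial fluorescence B-score within 3 of them, cut at about 5.3 in these data; same plate scores as AID 2156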;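 note: B-score of peak minus minimum over baseline fluorescence ratio after K+ and Tl+ stimulus; positive B-score means potentiation of KCNQ2 with more thallium influx and brighter signal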
Target sequence (O88943 whole entry, looked up): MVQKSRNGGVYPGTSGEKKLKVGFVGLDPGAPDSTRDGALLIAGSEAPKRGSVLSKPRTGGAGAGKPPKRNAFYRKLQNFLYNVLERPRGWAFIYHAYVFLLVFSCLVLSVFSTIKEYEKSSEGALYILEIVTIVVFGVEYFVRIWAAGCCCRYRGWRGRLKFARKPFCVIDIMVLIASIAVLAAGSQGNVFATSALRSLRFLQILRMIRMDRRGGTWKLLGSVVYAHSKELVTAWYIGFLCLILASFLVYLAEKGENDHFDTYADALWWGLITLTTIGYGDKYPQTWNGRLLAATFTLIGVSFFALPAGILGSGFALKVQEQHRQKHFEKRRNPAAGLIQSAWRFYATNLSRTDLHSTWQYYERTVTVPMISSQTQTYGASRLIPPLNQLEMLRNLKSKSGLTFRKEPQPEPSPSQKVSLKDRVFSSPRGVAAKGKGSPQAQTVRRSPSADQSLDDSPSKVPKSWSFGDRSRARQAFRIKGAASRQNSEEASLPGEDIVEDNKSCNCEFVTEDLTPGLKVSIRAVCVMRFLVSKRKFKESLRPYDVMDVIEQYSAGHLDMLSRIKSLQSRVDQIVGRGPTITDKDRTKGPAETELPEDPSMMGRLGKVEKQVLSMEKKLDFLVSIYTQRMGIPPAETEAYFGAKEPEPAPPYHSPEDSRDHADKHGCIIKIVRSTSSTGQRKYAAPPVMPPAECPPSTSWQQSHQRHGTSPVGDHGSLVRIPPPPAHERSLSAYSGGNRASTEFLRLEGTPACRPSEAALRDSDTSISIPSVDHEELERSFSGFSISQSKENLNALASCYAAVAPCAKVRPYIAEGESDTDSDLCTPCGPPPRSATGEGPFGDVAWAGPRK
KCNQ2 inh – inhibitors of rat KCNQ2 potassium channel. O88943. CHO-K1 KCNQ2, FluxOR thallium flux, 20 min; active compounds read low. B-score at 10 µM. actives 1.1% (n = 310,000). AID 2156;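 active = fluorescence ratio B-score at most minus 3 library SDs, with starting brightness B-score within 2 library SDs, cut at about -5.5 in these data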
Large screens that a line does not name were inactive. Compounds with a hit are over-represented: about 1.6% of the library has one in this group of screens.

CN1c2ccccc2C(C)(C)C12C=Nc1c(ccc3ccccc13)O2 (stereo not given)	KCNQ2 inh -5.7
O=C(Nc1nnc(C2=COCCO2)o1)c1cccc(F)c1	none
O=C(c1cccs1)c1no[n+]([O-])c1C(=O)c1cccs1	KCNQ2 inh -14.2
CCOC(=O)C1CCN(C(=O)COC(=O)c2oc3ccccc3c2C)CC1	none
CN1C(C(=O)c2ccccc2)=C(N)c2ccccc2S1(=O)=O	none (no result: KCNQ2 enhance)
Cc1cc(C(=O)CSc2nc3ccccc3[nH]2)c(C)n1CC1CCCO1 (stereo not given)	KCNQ2 inh -5.6
O=C1CC(NS(=O)(=O)c2cc(F)ccc2F)CN1c1ccc2c(c1)OCCO2 (stereo not given)	none (no result: KCNQ2 enhance)
O=C(COc1ccc2c(c1)OCO2)NC12CC3CC(CC(C3)C1)C2	none (no result: KCNQ2 enhance)
COCCNC(=S)NNC(=O)c1cc(-c2cccnc2)nc2ccccc12	none
CCN(CC)CC(O)COC(c1ccccc1)c1ccccc1 (stereo not given)	none
COc1ccc(N2C(=O)CSC23C(=O)N2c4c(cccc43)C(C)=CC2(C)C)cc1 (stereo not given)	KCNQ2 inh -6.2
Cc1cc(C)nc(NC(=NCCc2c[nH]c3ccccc23)NC(=O)C(C)(C)C)n1	none (no result: KCNQ2 enhance)
COc1ccc2c(c1)-c1c(ssc1=S)C(C)(C)N2C(=O)CSC1=NCCS1	none (no result: KCNQ2 enhance)
C/C(=N\O)C1(C)N(O)C(C)(C)C(c2ccco2)=[N+]1[O-] (stereo not given)	none (no result: KCNQ2 enhance)
O=S(=O)(c1cc(F)ccc1F)N1CCC2(CC1)OCCO2	none (no result: KCNQ2 enhance)
Cc1ccc(-n2cccc2/C=C2/C(=N)N3C(=NC2=O)SN=C3S(C)(=O)=O)cc1	none (no result: KCNQ2 enhance)
Cc1ccccc1NC(=O)CCN1CCc2ccccc2C1	none (no result: KCNQ2 enhance)
Cc1cc(Nc2ccccc2)c2c([N+](=O)[O-])ccc(C)c2n1	KCNQ2 inh -7.3
CC(C)OC(=O)/C(=C\c1ccccc1)NC(=O)c1ccccc1	KCNQ2 inh -5.6
Cn1c(NCc2cc(Br)ccc2O)nc2ccccc21	none
Cc1cc(C)n(-c2nc3sc4c(c3c(=O)[nH]2)CCCC4)n1	KCNQ2 enhance 18
CC(C)c1ccc(-c2cc(C(=O)N3CCOCC3)c3cc(Br)ccc3n2)cc1	KCNQ2 inh -6
COc1ccc(CN(C)CC(O)COc2ccc(C(=O)c3ccccc3)cc2)c(OC)c1OC (stereo not given)	none (no result: KCNQ2 enhance)
COc1ccc(N2C(=O)CSC23C(=O)N2CCCc4cccc3c42)cc1 (stereo not given)	none
N=c1n(Cc2ccccc2)c2ccccc2n1Cc1ccccc1	none
COc1ccc(C(=O)N/C(=C\c2cn(S(=O)(=O)N(C)C)c3ccccc23)C(=O)N2CCOCC2)cc1	none
CC(C)(C)NC(=S)NC(=O)C12CCC3CC(CC(C3)C1)C2	KCNQ2 inh -5.7
O=C(c1ccc(CNS(=O)(=O)c2ccc(Br)cc2)cc1)N1CCCC1	none (no result: KCNQ2 enhance)
CC1=C(/C=C/C(=O)O)C(C)(C)CCC1	none
CCN(CC)S(=O)(=O)c1ccc(N2CCOCC2)c(NC(=O)c2cccc3ccccc23)c1	none (no result: KCNQ2 enhance)
CCCN1CCC(NCC(C)c2ccccc2)CC1 (stereo not given)	none
O=C(NCc1ccccc1)C1CCCN1C(=O)Nc1ccccc1[N+](=O)[O-] (stereo not given)	none (no result: KCNQ2 enhance)
COc1ccc2oc(=N)c(C(=O)Nc3ccc(C)cc3)cc2c1	none (no result: KCNQ2 enhance)
Cn1cc(Cl)c(/C(N)=N/OC(=O)c2ccccc2C(F)(F)F)n1	none
Cc1cc(C)c(-c2cc(NC(=O)CSc3n[nH]c(N)n3)n(-c3ccccc3)n2)cc1C	KCNQ2 inh -6.86
Cc1ccn2c(C=O)c(-c3ccc(F)cc3)c(C=O)c2c1	none (no result: KCNQ2 enhance)
CC(=O)Nc1ccc(N/C=C/C(=O)C(C)(C)C)cc1	none (no result: KCNQ2 enhance)
COc1ccc(CC(=O)N/N=C(\C)c2cccc(NC(=O)C3CC3)c2)cc1	none
Cc1ccc(C(=O)Nc2cc(C(F)(F)F)ccc2N2CCCCC2)cc1[N+](=O)[O-]	KCNQ2 inh -7.2
CC(C)(C)C(=O)c1no[n+]([O-])c1/C(=N/O)C(C)(C)C	KCNQ2 inh -6.97
CC(C)Cc1nc(N2CCN(C(=O)C(C)C)CC2)c(C#N)c2c1CCC2	KCNQ2 inh -6.5
Cc1ccc(C(C)NC(=O)C2CCCO2)cc1C (stereo not given)	none
Cc1cc(NC(=O)c2ccccc2F)nc2c1c(=O)oc1ccccc12	none
CC1(C(=O)c2ccccc2)C2c3c(ccc4ccccc34)OC(=O)C21C(=O)N1CCOCC1 (stereo not given)	KCNQ2 inh -7.87
C=CCOC(=O)C1=C(C)NC(C)=C(C(=O)OCC=C)C1c1cn(-c2ccccc2)nc1-c1ccco1	none
O=C(/C=C/c1cccnc1)c1ccccc1O	KCNQ2 inh -5.9
O=C(Cc1ccccc1)NNC(=O)Cc1ccccc1	none (no result: KCNQ2 enhance)
COc1ccccc1N1CCN(C(=O)C(Sc2ccccc2)c2ccccc2)CC1 (stereo not given)	KCNQ2 inh -5.7
CCCSc1nc(N2CCOCC2)c2c(c1C#N)CC(C)(C)SC2	none
CC(C)C(=O)N1CCN(c2ccccc2NC(=O)c2cccc(Cl)c2)CC1	KCNQ2 inh -6.6

From PubChem BioAssay
